MITF primary: blocks human microphthalmia-associated transcription factor | O75030 | AlphaScreen MITF homodimerization, bead proximity signal | inhibition, % at 2.6 µM | actives 0.91% (n = 650,000) | AID 1259374; in the data active means inhibition above about 50%
GPR151 activ: activates the human receptor GPR151. AID 1508602. actives 1% (n = 650,000). activation, % at 11.2 µM. Q8TDV0. PathHunter beta-arrestin GPR151 cells, luminescence; in the data active means activation above about 4.9%
FBW7 act: human FBW7 E3 ligase activation, primary screen; Q969H0; AlphaScreen FBW7–phospho-cyclin E peptide binding, activator screen; normalized activity (activation), % at 26.1 µM; actives 0.13% (n = 650,000); AID 1259310; in the data active means normalized activity above about 1.9%;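 further: purified mutant Fbw7 with reduced substrate affinity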
TEAD-YAP inh: TEAD-YAP interaction inhibition. HEK-TIYL cells, TEAD-Gal4/YAP UAS-luciferase luminescence. inhibition, % at 9.12 µM. actives 1.4% (n = 640,000). AID 1259422; in the data active means inhibition above about 32%
Numbers stand for hits; 0 = inactive. Shown are actives, neighbours in structure and some others; about 3.5% of the full set was active somewhere.

SMILES	MITF primary	GPR151 activ	FBW7 act	TEAD-YAP inh
O=C1/C(=C\N(C(=O)c2ccccc2)c2ccccc2)Sc2ccccc21	0	0	0	0
c1cnc2ccc(Nc3nc(NCCN4CCOCC4)c4[nH]cnc4n3)cc2c1	0	0	0	0
CCC(C)n1c(SCc2ccccc2Cl)nc2ccsc2c1=O (stereo not drawn)	0	0	0	51.1
Cc1cc(Nc2ccccc2)nc(N2CCN(C(=O)C(C)(C)C)CC2)n1	0	0	0	32
CC(C)COC(=O)c1ccc(NC(=O)c2ccncc2)cc1	0	0	0	33
COc1cc2nc(NCc3cccnc3)nc(NCc3ccccc3)c2cc1OC	0	0	0	0
COc1ccc(/C=N/Nc2ncnc3nc[nH]c23)cc1O	0	0	0	37
C(=N\Nc1nn[nH]n1)/c1ccc2c(c1)OCO2	0	0	0	0
CN(C)CCOc1cc(-c2cn[nH]c2)ccc1N	54.0	0	0	0
CN1C(=O)[C@H]2CN(C(=O)c3ccc4ccccc4c3)CCN2C(=O)[C@@H]1CO	0	0	0	0
C/C(=N\NC(=O)c1n[nH]c2c1CCC2)c1ccco1	0	0	0	52
Cc1ccc(NC(=O)C2CC3CCCN3C23C(=O)N(C)c2ccccc23)cc1C (stereo not drawn)	0	0	0	0
CC(C)CN(CC(C)C)S(=O)(=O)c1ccc(NC(=O)C(C)C)cc1	0	0	0	0
Nc1oncc1-c1ccc(NC(=O)C2COc3ccc(F)cc3C2)cc1 (stereo not drawn)	0	0	0	50
O=C(Nc1cc([N+](=O)[O-])ccc1F)c1cccc(Cl)c1	0	0	0	0
Cc1sc2nc(C3CCCN(C(=O)c4ccco4)C3)[nH]c(=O)c2c1C (stereo not drawn)	0	0	0	0
Nc1nc(Nc2ccc(N3CCOCC3)cc2)cc(Nc2cnccn2)n1	0	0	0	61.0
Nc1nc(Nc2cnccn2)nc2c1ncn2-c1ccsc1	0	0	0	42.7
O=C(COc1ccc(Br)cc1)Nc1nccs1	0	0	0	35
FC(F)(F)c1cccc(NCc2cn3cccnc3n2)c1	0	0	2.3	0
COc1cc(/C=N/NC(=O)c2n[nH]c3c2CCC3)ccc1O	0	0	0	46.7
Cc1nc2cc(-c3ccccc3)nn2c(N)c1-c1ccccc1	0	0	0	37
CCCNc1nc(N2CCCC2CO)nc2c1ncn2-c1ccsc1 (stereo not drawn)	0	0	0	36.7
Cc1ccc(C(=O)COC(=O)c2ccccc2[N+](=O)[O-])cc1C	0	0	0	49
CCc1nnc2n1N=C(c1ccc3c(c1)OCCO3)CS2	0	0	0	51
SMILES	MITF primary	GPR151 activ	FBW7 act	TEAD-YAP inh
CCOc1ccc2ccc(OCC)c(/C=C3/NC(=S)NC3=O)c2c1	0	0	0	57
CCOc1ccc2c(c1)-c1c(ssc1=S)C(C)(C)N2C(=O)C1CC1	0	0	0	0
CC(=O)N1CCN(Cc2ccccc2[N+](=O)[O-])CC1	0	0	0	0
COc1ccc2sc3ccccc3c(=O)c2c1	0	0	0	0
O=C1C(NC2CCCC2)=C(N2CCOCC2)C(=O)c2ccccc21	0	0	0	79
CCOc1ccc2nc(SCCC(=O)Nc3ccccc3)sc2c1	0	0	0	35.6
CCOC(=O)C(C#N)C(=O)c1ccc(N2C(=O)c3ccccc3C2=O)cc1 (stereo not drawn)	0	0	0	0
COc1ccc(CNC(=O)C2CC(c3ccccc3F)=NO2)cc1 (stereo not drawn)	0	0	0	0
COc1ccc(C)cc1-n1c(C)cn2c3c(=O)n(C)c(=O)n(C)c3nc12	0	0	0	44.6
COc1ccccc1C(=O)N(Cc1ccc(C)cc1)C1CCS(=O)(=O)C1 (stereo not drawn)	0	0	0	0
COCCN=C1NN=C(c2ccc(C)cc2)CS1	0	0	0	0
O=C(COc1ccccc1)Nc1cccc(NC(=O)Cc2ccc(Cl)cc2)c1	0	0	0	0
CC(C)c1cc(C(=O)Nc2ccc(F)cc2)nn1-c1nc2ccccc2s1	0	0	0	0
CC(=O)Nc1ccc(Nc2nc(-c3c(C)nc4cc(C)ccn34)cs2)cc1	0	0	0	57
O=C(/C=C\Nc1cccc(Br)c1)c1ccccc1	0	0	0	0
COc1cccc(-c2ocnc2C(=O)NCCN2CCCCCC2)c1	0	0	0	0
O=C(NCCO)c1cccc(-c2cnc3c(Nc4ccc(F)c(Cl)c4)nccn23)c1	0	0	0	74
Fc1ccc(-c2cnc3ccc(NCCc4ccccn4)nn23)cc1	0	0	0	68
O=C(CN1CCCc2ccccc21)N/N=C/c1ccc(Cl)cc1	0	0	0	36
COc1cc(/C=N/n2cnnc2)ccc1OCc1cccc(C(=O)O)c1	0	0	0	78
CCOc1ccc(Nc2ccc3ccccc3n2)cc1	0	0	0	41
O=C(N/N=C/c1c(O)ccc2ccccc12)c1ccccc1O	0	0	0	75
CCCCCNC(=O)c1ccc(-n2c(=S)[nH]c3ccccc3c2=O)cc1	0	0	0	0
Cc1nc2nc(C(=O)O)[nH]n2c(=O)c1Cc1ccccc1	0	0	0	0
Oc1ccccc1C(Nc1ncccn1)c1ccc2cccnc2c1O (stereo not drawn)	0	0	0	33.5
SMILES	MITF primary	GPR151 activ	FBW7 act	TEAD-YAP inh
CS(=O)(=O)C1=NSC2=NC(=O)/C(=C\c3ccc(Br)o3)C(=N)N21	74	0	0	0
CCN(CC)CCN(C(=O)C1CC1)c1nc2ccccc2s1	0	0	0	0
C/C(=N\Nc1cc(-n2cc(C)cn2)ncn1)c1ccccc1	0	0	0	0
CCOc1ccccc1CN1CCC(C(=O)NCc2ccc(C)cc2)CC1	0	0	0	0
Cc1ccc(/C=C/c2cc(=O)n3ccsc3n2)cc1	0	0	0	49
COC(=O)c1cnn2c(C)c(Cc3ccc(F)cc3)c(C)nc12	0	0	0	36
CCCNc1nc(-c2cccc(N)c2)ncc1C	0	0	0	0
c1c2c(cc3sc(N4CCCC4)nc13)OCCO2	0	0	0	71.5
O=C(Nc1nc(-c2ccccc2)cs1)c1ccc(Cl)s1	0	0	0	0
CCn1cccc/c1=N\c1cccc[n+]1CC	0	0	0	50
O=c1c(=NNc2ccccc2Cl)c(=O)c2ccccc12	0	0	0	57.8
CCOC(=O)CSc1nnc(NC(=O)c2cc(Cl)ccc2Cl)s1	0	0	0	0
N[C@H](Cc1ccc(I)cc1)C(=O)O	0	0	0	0
COc1ccc(/C(N)=N/OC(=O)c2ccc(C(C)(C)C)cc2)cc1	0	0	0	0

Source: PubChem BioAssay
